Shown is part of a subset that was picked to be rich in hits.
Tb PYK inh – inhibitors of Trypanosoma brucei pyruvate kinase; Q57TT1; TbPYK enzyme, Kinase-Glo Plus ATP luminescence, 45 min; Potency, µM (doses to about 76.8 µM), inactives show top-dose activity, negative = inhibition, most hits filed as inhibitors; 410,000 tested, 0.12% active; note: potency is the fitted concentration of half-maximal effect; % is set by controls: 0 for no effect and ±100 for the full control effect; nearly all actives have a fitted effect of over 50% in size
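TbPYK + substrate in 50 mM TEA pH 7.2, 100 mM KCl, 10 mM MgCl2, 0.05% BSA, 0.01% Tween-20; cpd pinned; ADP 130 uM final; 45 min RT; Kinase-Glo Plus 10 min; luminescence endpoint.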
Giardia FBPA inh – Giardia lamblia aldolase inhibition; purified Giardia FBPA; 290,000 tested, 0.71% active; Potency, µM (top dose mostly 59.6 µM), inactives show at the highest dose activity, negative = inhibition, usual class: inhibitors; A8B2U2; note: potency is the fitted concentration of half-maximal effect; % is set by controls: 0 for no effect and ±100 for the full control effect; nearly all actives have a fitted effect of over 55% in size
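Giardia FBPA (40 nM reagent) was preincubated 10 min at RT with compound (up to 57.5 uM final), then substrate plus GAPDH/TPI/NAD/arsenate coupling system with diaphorase/resazurin was added; resorufin fluorescence (525/598 nm) was read after 20 min.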
Sm TGR inh – S. mansoni TGR enzyme inhibition; purified TGR, DTNB reduction, TNB absorbance 405 nm; 360,000 tested, 3% active; AID 485364; Q962Y6; Potency, µM (series often up to 114 µM), inactives show at the top dose activity change, negative = inhibition, most hits filed as inhibitors; note: potency is the fitted concentration of half-maximal effect; % is set by controls: 0 for no effect and ±100 for the full control effect; nearly all actives have a fitted effect of over 60% in size
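First, TGR (20 nM dispensed) and NADPH were mixed with compound. Second, a 15 min room-temperature incubation followed. Third, further NADPH and then DTNB were added to start the reaction. Finally, TNB absorbance was monitored kinetically.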
CHX counter – counter-screen for Shiga toxin inhibitors: cycloheximide protein synthesis inhibition; cell reporter, cycloheximide protein synthesis inhibition counterscreen; max response, %; 300,000 tested, 12% active; in the data active = max response mostly above about 13%, no sharp cut-off; inactive = mostly below about 14%; note: read at 38.3 µM for the half of the compounds with a filed dose; 0% is about no effect
Shiga inhibitor – blocks Shiga toxin action in Vero cells | Vero cells, Shiga toxin protein synthesis inhibition reporter | inhibition, % at 38.7 µM | 290,000 tested, 9.2% active; in the data active = inhibition mostly above about 28%, no sharp cut-off; inactive = mostly below about 43%; note: 0% is about no effect
LmPK inhibitor – inhibitors of Leishmania mexicana pyruvate kinase; Q27686; 290,000 tested, 0.37% active; Potency, µM (doses to about 57.5 µM), for the others: top-dose activity change, negative = inhibition, actives largely listed as inhibitors; AID 1721; purified LmPK, Kinase-Glo ATP luminescence, 1 h; note: potency is the fitted concentration of half-maximal effect; % is set by controls: 0 for no effect and ±100 for the full control effect
Target sequence (Q27686 whole entry, looked up): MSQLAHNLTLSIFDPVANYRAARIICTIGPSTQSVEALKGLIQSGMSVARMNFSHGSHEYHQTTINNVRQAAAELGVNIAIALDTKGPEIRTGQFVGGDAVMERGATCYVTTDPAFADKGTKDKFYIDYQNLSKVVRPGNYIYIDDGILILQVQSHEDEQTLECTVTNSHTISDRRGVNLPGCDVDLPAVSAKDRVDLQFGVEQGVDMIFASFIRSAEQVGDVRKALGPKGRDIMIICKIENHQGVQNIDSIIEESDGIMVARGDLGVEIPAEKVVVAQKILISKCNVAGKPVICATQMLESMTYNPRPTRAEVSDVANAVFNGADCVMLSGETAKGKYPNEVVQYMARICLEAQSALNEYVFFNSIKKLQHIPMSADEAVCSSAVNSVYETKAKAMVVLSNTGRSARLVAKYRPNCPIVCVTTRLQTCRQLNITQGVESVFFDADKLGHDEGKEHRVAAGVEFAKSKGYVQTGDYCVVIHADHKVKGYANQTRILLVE
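In 50 mM imidazole pH 7.2 with 7 mM MgCl2, LmPK (0.1 nM) turned over PEP (0.5 mM) and ADP (0.1 mM) for 1 h at room temperature. Luciferase read-out of ATP.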
Active calls of the source: *; [ ] = remark or other dose. Unless noted, calls come from the whole dose curve; as a rule, active = well fitted curve in the direction sought with a large enough effect; inconclusive = small, poorly fitted or top-dose-only effect, or another doubt; inactive = no such curve, though single readings can be large; an effect the other way counts as inactive or inconclusive.

What do the screens show for `C#CC[N+](CC)(CC)CC#Cc1cccc(Cl)c1`?
Tb PYK inh: -1.2%; Giardia FBPA inh: -1.5%; Sm TGR inh: -5.9%; CHX counter: -4.3; Shiga inhibitor: -7.3; LmPK inhibitor: -0.8%

What do the screens show for `c1ccc2sc(N3CCCCC3)nc2c1`?
Tb PYK inh: -0.2%

Results for O=S(=O)(Cc1ccccc1)C(CCCc1ccccc1)S(=O)(=O)Cc1ccccc1 ?
Tb PYK inh: 28.5%

Results for Fc1ccc(N=C2NN=C(c3cc(F)ccc3F)CS2)cc1 ?
Tb PYK inh: -9.6%; Giardia FBPA inh: -3.2%; Sm TGR inh: -13.1%; CHX counter: 54.2*; Shiga inhibitor: 69.0*; LmPK inhibitor: -4.7%

How did Cc1ccc(/C=C2\SC(=S)N(CCC(=O)NNS(=O)(=O)c3ccc(C)cc3)C2=O)cc1 do in these assays?
Tb PYK inh: -8.3%; Giardia FBPA inh: -1.9%; Sm TGR inh: 4.3%; CHX counter: 24.5*; Shiga inhibitor: 13.2; LmPK inhibitor: 5.4%

Results for Cc1cc(C(=O)N/N=C/c2cc(Br)ccc2OC(=O)c2ccc(Br)cc2)n[nH]1 ?
Giardia FBPA inh: -14.2%; Sm TGR inh: -1.7%; CHX counter: 0.9; Shiga inhibitor: 12.5; LmPK inhibitor: 3.3%

What do the screens show for `O=C1OC(/C=C/c2ccc(Cl)cc2)=NC/1=C/c1ccco1`?
Tb PYK inh: -3.4%; Giardia FBPA inh: 4.6%; Sm TGR inh: -13.7%; CHX counter: 24.1*; Shiga inhibitor: -29.3; LmPK inhibitor: -7.1%

Results for CC(=O)Nc1ccc(NC(=S)NC(=O)C2CC2)cc1 ?
Tb PYK inh: -2.1%; Giardia FBPA inh: -8.7%; Sm TGR inh: -8.7%; CHX counter: 25.1*; Shiga inhibitor: 64.5*; LmPK inhibitor: 3.9%

How did CC1(C)Cc2ccccc2-c2n[nH]c(=S)n21 do in these assays?
Tb PYK inh: 2.82µM*; Giardia FBPA inh: -0.4%; Sm TGR inh: 1.8%; CHX counter: -4.1; Shiga inhibitor: 14.8; LmPK inhibitor: 7.08µM*

How did COc1ccc(C(=O)N2CCC3(CC2)CN(Cc2ccc(C#N)cc2)C3)cc1 do in these assays?
Tb PYK inh: 2.1%; Giardia FBPA inh: -2.1%

Results for COc1ccc(Cl)cc1NC(=S)NNC(=O)c1cccs1 ?
Tb PYK inh: -13.5%; Giardia FBPA inh: 4.9%; Sm TGR inh: 0.6%; CHX counter: 23.0*; Shiga inhibitor: 43.4*; LmPK inhibitor: -0.3%

What do the screens show for `CC1CCCN(C(=O)c2ccc(Br)c(S(=O)(=O)N3CCOCC3)c2)C1` (stereo not drawn)?
Tb PYK inh: 7.8%; Sm TGR inh: 1.7%

Results for Nc1ccc(N=Nc2ccccc2)c2ccccc12 ?
Tb PYK inh: -2.5%; Giardia FBPA inh: -2.0%; Sm TGR inh: 20.7%; CHX counter: 22.4*; Shiga inhibitor: 21.7; LmPK inhibitor: 1.4%

Results for CC1CCN(S(=O)(=O)c2cc(C(=O)NCc3ccc(F)cc3)n(C)c2)CC1 ?
Tb PYK inh: 1.7%; Sm TGR inh: 1.1%

How did CO[C@H]1C[C@@H]2CC[C@@H](C)[C@@](O)(O2)C(=O)C(=O)N2CCCC[C@H]2C(=O)O[C@H]([C@H](C)C[C@@H]2CC[C@@H](OC(=O)C(C)(CO)CO)[C@H](OC)C2)CC(=O)[C@H](C)/C=C(\C)[C@@H](O)[C@@H](OC)C(=O)[C@H](C)C[C@H](C)/C=C/C=C/C=C/1C do in these assays?
Tb PYK inh: -4.1%

Results for O=C(Nc1ccc2c(c1)OCO2)c1cc(-c2ccc(Br)cc2)on1 ?
Tb PYK inh: 2.4%; Sm TGR inh: -0.1%

How did Cc1ccccc1N/N=C/c1c(C)nc2ccccn12 do in these assays?
Tb PYK inh: 0.3%; Giardia FBPA inh: 1.5%; Sm TGR inh: inconclusive; CHX counter: -2.9; Shiga inhibitor: -5.4; LmPK inhibitor: -11.0%

Results for CCOC(=O)c1c(C)[nH]c(C(=O)COC(=O)C2CC2C)c1C (stereo not drawn) ?
Tb PYK inh: -4.7%; Giardia FBPA inh: 4.5%; Sm TGR inh: 9.5%; CHX counter: 47.2*; Shiga inhibitor: 59.7*; LmPK inhibitor: 1.0%

What do the screens show for `Cc1nn(Cc2ccc(Cl)cc2Cl)c(C)c1NC(=O)CCl`?
Tb PYK inh: 6.3%; Giardia FBPA inh: -0.5%; Sm TGR inh: 39.8µM*; CHX counter: 7.7; Shiga inhibitor: 6.3; LmPK inhibitor: 6.4%

What do the screens show for `N/C(Cc1cccc2ccccc12)=N\OC(=O)Cc1cccs1`?
Tb PYK inh: -22.3%; Giardia FBPA inh: -19.1%; Sm TGR inh: 6.0%; CHX counter: 49.1*; Shiga inhibitor: 62.4*; LmPK inhibitor: 0.6%

Results for Cc1cccc(NC(=O)c2ccc(Cl)c(S(=O)(=O)N3CCCC3)c2)n1 ?
Tb PYK inh: -14.0%; Sm TGR inh: 0.3%; CHX counter: 54.5*; Shiga inhibitor: 59.4*; LmPK inhibitor: -6.4%

Results for Cc1c(Cl)cccc1NS(=O)(=O)c1ccc2c(c1)C1C=CCC1C(c1ccc(C(=O)O)cc1)N2 (stereo not drawn) ?
Tb PYK inh: -27.5%; Giardia FBPA inh: -22.2%; Sm TGR inh: 20µM*; CHX counter: -3.8; Shiga inhibitor: -5.1; LmPK inhibitor: 6.9%

How did COc1ccc(Oc2nc3c(c(=O)n(C)c(=O)n3C)n2Cc2ccccc2Cl)cc1 do in these assays?
Tb PYK inh: -1.1%; Sm TGR inh: -0.3%

How did Oc1c(N=Nc2ccccc2)sc2ccccc12 do in these assays?
Tb PYK inh: -5.8%; Giardia FBPA inh: -13.1%; Sm TGR inh: -4.5%; CHX counter: 39.8*; Shiga inhibitor: 60.6*; LmPK inhibitor: inconclusive

Results for CCOc1ccc(NC(=NCc2ccc3c(c2)OCO3)SC2CC(=O)N(c3ccc(OCC)cc3)C2=O)cc1 (stereo not drawn) ?
Tb PYK inh: 0.9%; Giardia FBPA inh: 2.1%; Sm TGR inh: -1.1%; CHX counter: 63.2*; Shiga inhibitor: active; LmPK inhibitor: -6.5%

How did Cc1cccc(CNC(=O)C2CCC(=O)N(Cc3ccccc3F)C2)n1 (stereo not drawn) do in these assays?
Tb PYK inh: -6.7%; Giardia FBPA inh: -17.6%; Sm TGR inh: -0.7%; CHX counter: -1.2; Shiga inhibitor: -7.8; LmPK inhibitor: 0.8%

How did CCC1=C[C@@H]2CN(C1)Cc1c([nH]c3ccccc13)[C@@](C(=O)OC)(c1cc3c(cc1OC)N(C)[C@H]1[C@@](O)(C(=O)OC)[C@H](OC(C)=O)[C@]4(CC)C=CCN5CC[C@]31[C@@H]54)C2 do in these assays?
Giardia FBPA inh: inconclusive; CHX counter: -6.9; Shiga inhibitor: -3.3

What do the screens show for `O=C(C=Cc1ccc2c(c1)OCO2)c1ccccc1`?
Tb PYK inh: -11.9%

Results for O=C(Nc1ccon1)c1cc2c(s1)CCCCCC2 ?
Tb PYK inh: -3.1%; Giardia FBPA inh: -3.3%; Sm TGR inh: 12.6%; CHX counter: 29.8*; Shiga inhibitor: 64.1*; LmPK inhibitor: 2.8%

Results for O=C(NC1CC1)c1cc2c(F)cccc2s1 ?
Tb PYK inh: -7.8%; Giardia FBPA inh: -2.9%; CHX counter: 33.4*; Shiga inhibitor: 24.4; LmPK inhibitor: -4.7%

High-throughput results as filed in PubChem BioAssay.
